aSyn 5UTR act – Activators via SNCA 5'UTR binding, MLPCN; alpha-synuclein 5'UTR reporter, activators screen; activity score, % (tested at 7.5 µM), hits read low; hit rate 7.1% among 300,000; in the data active = activity score below about -60%
Numbers without * were called inactive. Not all results are given here.

Screening Nc1c(-c2ccc(Cl)cc2)cnn1-c1cccc(C(F)(F)F)c1 returned aSyn 5UTR act -101.8*.
For CCOC(=O)c1ccc(NC(=O)C2CCCO2)cc1 (stereo not given) the results were aSyn 5UTR act -98.7*.
Cc1ccc(-c2nn(-c3ccccc3)cc2CSC(=N)N)cc1 was read as aSyn 5UTR act 119.5.
For COc1ccc(C(=O)Nc2nc(C)c(C)s2)cc1OC the results were aSyn 5UTR act -141.6*.
`O=C(Nc1ccc(-c2nc3ncccc3o2)cc1)c1ccco1` gave aSyn 5UTR act -162.6*.
For CCC(=O)Nc1cc(C)c(NC(=O)c2ccccc2OC)cn1 the results were aSyn 5UTR act -70.4*.
`Clc1ccc(-c2nnc(SCc3ccon3)o2)c(Cl)c1` gave aSyn 5UTR act -69.1*.
COc1ccc(CCNC(=O)c2ccccc2)cc1 was read as aSyn 5UTR act -63.5*.
Screening CCN1CCN(C(CNC(=O)c2ccc3c(c2)OCO3)c2cccnc2)CC1 (stereo not given) returned aSyn 5UTR act -68.6*.
COc1ccc(NC(=O)c2cc([N+](=O)[O-])ccc2O)cc1 was read as aSyn 5UTR act 85.1.
Screening CN(C)S(=O)(=O)N1CCC(Oc2ccc(C(=O)NC3Cc4ccccc4C3)cc2)CC1 returned aSyn 5UTR act -65.2*.
Screening Cc1cc(N2C(=O)C(O)=C(C(=O)c3cc4ccccc4o3)C2c2ccc(OC(C)C)cc2)no1 (stereo not given) returned aSyn 5UTR act -90.7*.
For CC(C)C(=O)Nc1ccc(NC(=O)c2cccc(F)c2)cn1 the results were aSyn 5UTR act -147.6*.
For COc1cc(/C=N/NC(N)=S)cc(Br)c1OCc1ccccc1F the results were aSyn 5UTR act -74.0*.
COC1=C(Nc2ccc(C)cc2)C(=O)c2ccccc2C1=O was read as aSyn 5UTR act -156.3*.
`Cc1sc2c(c1C)CN(CCN1CCOCC1)CN2C(=O)c1ccccc1` gave aSyn 5UTR act -82.0*.
Screening O=C(/C=C/Nc1ccc(Br)cc1F)c1ccccc1 returned aSyn 5UTR act 77.5.
For Cc1cc(NC(=O)c2ccco2)ccc1-n1cnnn1 the results were aSyn 5UTR act -76.7*.
For CC(C)OC(=O)c1ccc(NC(=O)CSc2nc3ncccc3[nH]2)cc1 the results were aSyn 5UTR act -62.1*.
Cn1cccc1-c1nc2ccc(NC(=O)c3ccccc3)cc2[nH]1 was read as aSyn 5UTR act -124.5*.
For Cc1ccc(NC(=O)c2cccc3ccccc23)cc1 the results were aSyn 5UTR act -90.8*.
`C/C(=N\Nc1cc(N2CCOCC2)ncn1)c1ccccc1` gave aSyn 5UTR act -79.1*.
Cc1ccc(C(=O)Nc2ccc3c(c2)ncn3C)cc1 was read as aSyn 5UTR act -115.0*.
Screening CCCN1CCC(=O)N([C@H](CSc2ccc(C)cc2)CC(C)C)CC1 returned aSyn 5UTR act -174.8*.
O=C(NC1CCCCC1)Oc1cc2oc(=O)sc2cc1Br was read as aSyn 5UTR act 53.6.
Screening CN(C)S(=O)(=O)c1ccc(C(=O)Nc2nc(-c3cccs3)cs2)cc1 returned aSyn 5UTR act -99.3*.
For Cc1c(N)ccc(-n2nc3ccccc3n2)c1C the results were aSyn 5UTR act -64.6*.
Cc1ccc(C2(C)NC(=O)N(CC(=O)Nc3nc(-c4ccccn4)cs3)C2=O)cc1 (stereo not given) was read as aSyn 5UTR act 80.1.
Cn1c(-c2ccc3ccccc3n2)[n+](C)c2ccccc21 was read as aSyn 5UTR act -64.9*.
For NC(=O)c1oc2ccccc2c1NC(=O)C1COc2ccccc2O1 (stereo not given) the results were aSyn 5UTR act -85.7*.
Screening Cc1nc2ccc(Cl)cc2nc(C)/c1=N\O returned aSyn 5UTR act -219.3*.
O=C(Nc1ccccc1)Nc1ccc2snnc2c1 was read as aSyn 5UTR act -147.4*.
COc1ccc(OCC(=O)Nc2cccc(-c3nc4ccccc4o3)c2)cc1 was read as aSyn 5UTR act -150.7*.
For O=C(Nc1nccs1)C(=O)c1c[nH]c2ccccc12 the results were aSyn 5UTR act -165.4*.
For CCOC(=O)c1sc(Nc2ccccc2)nc1C the results were aSyn 5UTR act -95.8*.
O=C(Nc1ccc2c3c(cccc13)CC2)c1ccc(Br)o1 was read as aSyn 5UTR act -76.3*.
O=C(NC1CCCCCC1)c1cc2c(=O)n3ccccc3nc2s1 was read as aSyn 5UTR act -84.8*.
Screening C/C(N)=C(/C#N)C(=O)CSc1nnc(Nc2cccc(C)c2)s1 returned aSyn 5UTR act -180.2*.
Screening Cc1ccc2c(CC(=O)Nc3ccc(N4CCN(C)CC4)cc3C)coc2c1 returned aSyn 5UTR act -67.6*.
Screening Cc1noc(/C=C/c2ccccn2)c1[N+](=O)[O-] returned aSyn 5UTR act -211.4*.
For O=C(CN1CCOCC1)N/N=C/C(Br)=C\c1ccccc1 the results were aSyn 5UTR act -75.6*.
For Cc1oc(C(C)(C)C)cc1C(=O)Nc1ccc2c(c1)OCCO2 the results were aSyn 5UTR act -178.9*.
`Cc1cc(O)cc2c1C(=O)/C(=C/c1ccco1)O2` gave aSyn 5UTR act -116.2*.
For CCc1nnc(NC(=O)c2ccc3ncsc3c2)s1 the results were aSyn 5UTR act -102.0*.
For Cc1ccc2[nH]c3c(N4CCCCCC4)ncnc3c2c1 the results were aSyn 5UTR act -127.1*.
For COc1ccc(OCc2cc(C(=O)NCCc3ccccc3)no2)c(Cl)c1 the results were aSyn 5UTR act -95.3*.
For CC(=O)n1c2c(c3ccccc31)OC(N)=C(C#N)C2c1ccc(C(C)C)cc1 (stereo not given) the results were aSyn 5UTR act -118.3*.
O=C(/C=C/Nc1ccc(F)cc1)c1ccc(Oc2ncccn2)cc1 was read as aSyn 5UTR act -114.9*.
Screening CCOc1ccc(NC(=O)N2CCc3ccccc3C2)cc1 returned aSyn 5UTR act -92.1*.
`CC(CC(=O)c1cccs1)CC(=O)c1cccs1` gave aSyn 5UTR act -143.7*.
`CCOC(=O)c1ccc(N=Nc2c(C)c(C#N)c(O)[nH]c2=O)cc1` gave aSyn 5UTR act -73.7*.
For Nc1cc(N)nc(SCCOc2ccccc2F)n1 the results were aSyn 5UTR act -81.3*.
Screening O=C(Nc1cccc(O)c1)c1ccc(S(=O)(=O)N2CCCCCC2)cc1 returned aSyn 5UTR act -68.3*.
CCCn1nnc(NC(=O)c2sc3ccccc3c2Cl)n1 was read as aSyn 5UTR act -104.1*.
Screening CN(C)S(=O)(=O)c1ccc(-c2cn3ccccc3n2)cc1 returned aSyn 5UTR act -193.7*.
For CCCc1nc(Nc2nc3ccccc3o2)nc(C)c1C(=O)OCC the results were aSyn 5UTR act -80.1*.
Screening CC1c2cc3c(cc2CCN1C(=O)c1cccc(Cl)c1)OCCCO3 (stereo not given) returned aSyn 5UTR act -64.6*.
C/C(=N/OC(=O)C1CC1)c1cc(-c2ccc(Cl)cc2)no1 was read as aSyn 5UTR act -133.0*.
`CC(=O)OCC(=O)N1N=C(c2ccc3ccccc3c2)CC1c1ccccc1` (stereo not given) gave aSyn 5UTR act -106.2*.
CN1CCN(S(=O)(=O)c2ccc(Br)c3nsnc23)CC1 was read as aSyn 5UTR act -69.8*.
Cc1cc(C)n(-c2nnc(NC34CC5CC(CC(C5)C3)C4)nn2)n1 was read as aSyn 5UTR act -172.2*.

Screening data: PubChem BioAssay, Broad Institute
